The values that follow come from PubChem BioAssay (NCATS).

Results filed as inconclusive are left out. Entries that show only a call come without a potency. Calls of active or inactive are those of the source. Calls come from the whole dose curve; as a rule, active = well fitted inhibition curve with a large enough effect; inconclusive = small, poorly fitted or top-dose-only effect; inactive = flat fitted curve, though single readings scatter.

This assay deals with Glutathione peroxidase 1 (Homo sapiens) (UniProt P07203). As to the kind of experiment: Primary qHTS Assay for Inhibitors of Recombinant Selenoprotein Glutathione Peroxidase 1 (GPX1) (AID 1845191). Note: nearly all actives have a fitted effect of over 65% in size. The following applies: recombinant GPX1, GR-coupled NADPH fluorescence, 15 min; series mostly up to 48.8 µM. In outline: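 GPX1 10 nM, GR 100 nM, GSH 1 mM, NADPH 0.5 mM, CHP 0.5 mM (final). 30-min cpd preincubation, RT. Ex340/Em450 read t=0, t=15 min.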
Glutathione peroxidase 1 (Homo sapiens), sequence (P07203 whole entry, looked up): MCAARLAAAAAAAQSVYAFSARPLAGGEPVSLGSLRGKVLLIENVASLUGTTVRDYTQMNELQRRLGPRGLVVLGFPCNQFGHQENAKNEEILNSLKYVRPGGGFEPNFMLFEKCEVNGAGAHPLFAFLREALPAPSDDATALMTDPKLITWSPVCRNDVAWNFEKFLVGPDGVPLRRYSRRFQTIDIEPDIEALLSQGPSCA
As to `O=C(O[C@H]1[C@@H]2C=CO[C@@H](O[C@@H]3O[C@H](CO)[C@@H](O)[C@H](O)[C@H]3O)[C@@H]2[C@@]2(CO)O[C@@H]12)c1ccc(O)c(O)c1`, the Potency result is “inactive”.

With `CCN[C@@H]1C[C@H](N)[C@@H](O[C@H]2OC(CN)=CC[C@H]2N)[C@H](O)[C@H]1O[C@H]1OC[C@](C)(O)[C@H](NC)[C@H]1O`, the Potency result was “inactive”.

For the compound `COc1cc(C2c3cc(O)c(OC)cc3CC(CO)C2CO)ccc1O` (stereo unspecified), the Potency result is “inactive”.

For the compound `CC1=CC(=O)CC(C)(CO[C@@H]2O[C@H](CO)[C@@H](O)[C@H](O)[C@H]2O)C1(O)/C=C/C(C)=C/C(=O)O` (stereo partly specified), the Potency result is “inactive”.

Consider `O=C1NC(Cc2ccc(O)cc2)C(=O)N2CCCC12` (stereo unspecified), for which the Potency entry is “inactive”.

Turning to `CC(=O)NCCCCn1c2c(c3ccccc31)C(=O)NCC2`, the Potency result was “inactive”.

For the compound `COC(=O)C12C(=O)C(C)=C(O)C1(C)C(C)=CC1C34CCC(OC3=O)C(C)(C)C4CCC12C` (stereo unspecified), the Potency result was “inactive”.

As to `CC(=O)OC[C@@]12[C@H](O)C[C@]3(C)C(=CCC4[C@@]5(C)CC[C@H](O[C@@H]6O[C@H](C(=O)O)[C@@H](O[C@@H]7O[C@H](CO)[C@@H](O)[C@H](O)[C@H]7O)[C@H](O)[C@H]6O[C@@H]6O[C@H](CO)[C@@H](O)[C@H](O)[C@H]6O)[C@](C)(CO)C5CC[C@]43C)[C@@H]1CC(C)(C)[C@@H](OC(C)=O)[C@@H]2O` (stereo partly specified), the Potency result was “inactive”.

As to `C[C@@H]1O[C@@H](O[C@H]2[C@H](O[C@H]3[C@H](O[C@H]4CC[C@@]5(C)C(CC[C@]6(C)C5CC=C5[C@@H]7CC(C)(C(=O)O)C[C@@H](O)[C@]7(C)CC[C@]56C)[C@@]4(C)CO)O[C@H](C(=O)O)[C@@H](O)[C@@H]3O)O[C@H](CO)[C@H](O)[C@@H]2O)[C@H](O)[C@H](O)[C@H]1O` (stereo partly specified), the Potency result was “inactive”.

On to `CC12CCC3C(C)(C)C(O)CCC3(C)C1Cc1c(oc(C(=O)O)cc1=O)O2` (stereo unspecified), for which the Potency result was “inactive”.

As for `CC(C)(O)c1ccc2c(c1)C(=O)CC1[C@](C)(CO)CCC[C@]21C` (stereo partly specified), the Potency result was “inactive”.

Turning to `CCCC1=CC2=C(CO1)C(=O)C(C)(OC(=O)c1c(C)cc(OC)cc1O)C(O)C2` (stereo unspecified), the Potency entry is “inactive”.

With `CC1(C)CCC(C)(C)c2cc3c(cc21)Sc1ccccc1N=C3c1ccc(C(=O)O)cc1`, the Potency result was “inactive”.

Regarding `C[C@@H]1O[C@@H](O[C@H]2[C@H](OC(=O)[C@]34CCC(C)(C)C[C@H]3C3=CCC5[C@@]6(C)C[C@H](O)[C@H](O[C@@H]7O[C@H](CO[C@@H]8OC[C@H](O)[C@H](O)[C@H]8O)[C@@H](O)[C@H](O)[C@H]7O)C(C)(C)C6CC[C@@]5(C)[C@]3(C)C[C@H]4O)OC[C@@H](O)[C@@H]2O)[C@H](O)[C@H](O[C@@H]2OC[C@](O)(CO)[C@H]2O)[C@H]1O[C@@H]1OC[C@H](O)[C@H](O[C@@H]2OC[C@@H](O)[C@H](O)[C@H]2O)[C@H]1O` (stereo partly specified), the outcome is “inactive [at 9.52 µM]”.

Consider `CC(C)c1ccc(CC(=O)N2CCC[C@@H](c3cccc(OC(C)(C)C(=O)O)c3)C2)cc1`, for which the Potency result was “inactive”.

As to `COC(=O)C1=CO[C@@H](O[C@@H]2O[C@H](COC(=O)/C=C/c3cc(OC)c(O)c(OC)c3)[C@@H](O)[C@H](O)[C@H]2O)[C@@H]2C(CO)=CC[C@H]12`, the Potency result is “inactive”.

With `CC(=O)N(O)CCCCCN1C(=O)CCC1=O`, the Potency entry is “inactive”.

As to `CCc1nc(C(N)=O)c(Nc2ccc(N3CCC(N4CCN(C)CC4)CC3)c(OC)c2)nc1NC1CCOCC1`, the Potency result is “inactive”.

On to `OC[C@H]1O[C@@H](n2cnc3c(NCc4ccc(O)cc4)ncnc32)[C@H](O)[C@@H]1O`, for which the Potency entry is “inactive”.

Consider `C=C(C)[C@H]1C[C@@H](O)C(=C)CC[C@@H](O)C(=C)[C@@H](O)C1`, for which the Potency entry was “inactive”.

`CC1(C)CCC[C@@]2(C)[C@H]1[C@H](O)C=C1COC(=O)[C@@]12O`: the Potency result was “inactive”.

With `C=C1CC2[C@]3(C)C(=C(O)C(=O)[C@@]2(C)[C@]2(C(=O)OC)C(=O)C(C)OC(=O)[C@@]12C)C(C)(C)C(=O)CC3O` (stereo partly specified), the Potency entry is “inactive”.

Regarding `CO[C@@]12CC3[C@@H]([C@@H](O)[C@@H](OC(C)=O)C4[C@](C)(COC(C)=O)CCC[C@]34C)[C@@H](C)C1=CC(=O)O2` (stereo partly specified), the Potency result was “inactive”.

With `C[C@H]1C[C@H]2[C@@H]3CCC4=CC(=O)C=C[C@]4(C)[C@@]3(F)[C@@H](O)C[C@]2(C)[C@@]1(O)C(=O)COP(=O)(O)O`, the Potency entry was “inactive”.

In the case of `CC(C)(O)C1CC=C(C(=O)OCC2OC(Oc3c(O)cc(C(=O)O)cc3O)C(O)C(O)C2O)CC1` (stereo unspecified), the Potency result was “inactive”.

As to `COc1cccc(-c2ccc([C@@H](Oc3cc(-c4ccc(C[C@H](N)C(=O)O)cc4)nc(N)n3)C(F)(F)F)cc2)c1`, the Potency entry was “inactive”.
